# Source: PubChem (National Center for Advancing Translational Sciences (NCATS))
# SW480 rerep – inducers of DNA re-replication in SW480 colon cancer cells; SW480 DNA re-replication, Hoechst DNA content imaging, 48 h; Potency, µM (doses to about 46.1 µM), without a hit: top-dose re-replication activation, actives largely listed as activators; 1.8% of 340,000 active; further: % of control where 0% means no effect; nearly all actives have a fitted effect of over 55% in size
#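 DNA re-replication was detected as more nuclei of elevated Hoechst intensity after 48 hr exposure to compound (23 nL pinned per well of 250 cells).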
# PINK1 modulator – PINK1 expression modulation | PINK1 immunofluorescence, high-content cytometry, 24 h | Potency, µM (doses to about 76.6 µM), for the others: at the highest dose activation (PINK1 increase), hits mostly activators | 0.2% of 410,000 active | AID 624263; active means well fitted activation curve with a large enough effect; inconclusive means small, poorly fitted or top-dose-only effect; cell line not stated here; further: % of control where 0% means no effect; nearly all actives have a fitted effect of over 65% in size
#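 Stable cell line, 250 cells/well, 12 h attachment; compounds pinned at 5 concentrations, 24 h; CCCP control. Fixed with nuclear dye, primary antibodies 12 h at 10 degrees C, secondary plus cell stain; laser-scanning cytometer read.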
# KB-3-1 cytotox – KB-3-1 parental cell cytotoxicity | KB-3-1 viability, CellTiter-Glo ATP luminescence, 72 h | Potency, µM (doses to about 46.1 µM), hits mostly cytotoxic | 1.4% of 400,000 active | AID 1347075; further: on the % scale 0 is the no-effect control and ±100 the full control effect; nearly all actives have a fitted effect of over 60% in size
#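 Viability of parental KB-3-1 cells, measured by CellTiter-Glo luminescence, followed a 72 h incubation at 37 °C with pinned compounds in phenol-red-free DMEM containing 10% FBS.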
# KB-V1 MDR tox – kills drug-selected multidrug resistant KB-V1 cells; KB-V1 MDR cells viability, CellTiter-Glo, 72 h; Potency, µM (top dose mostly 46.1 µM), most hits filed as cytotoxic; 3.4% of 400,000 active; AID 1347076; further: on the % scale 0 is the no-effect control and ±100 the full control effect; nearly all actives have a fitted effect of over 60% in size
#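 Cytotoxicity via CellTiter-Glo luminescence after 72 h compound exposure at 37 degrees C. Cells: drug-selected KB-V1 line, DMEM phenol-red free plus 10% FBS. Compounds tested at multiple concentrations; normalized data fitted to concentration-effect curves.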
# MCF10A rereplic – DNA re-replication induction in MCF 10a cells | MCF 10A DNA re-replication, Hoechst nuclear intensity, 48 h | 2.9% of 350,000 active | Potency, µM (titrated, usually from 46.1 µM), for the others: top-dose activity, positive = re-replication, most hits filed as activators | AID 624296; further: % of control where 0% means no effect; nearly all actives have a fitted effect of over 50% in size
# An asterisk follows results filed as active; i = inactive; ? = inconclusive; . = no result shown; ! = repeats disagree; [ ] = another dose, or the depositor's remark. This is a sample that favours compounds with a hit; in the whole collection about 6.7% have one here. Unless noted, the call rests on the fitted dose curve; in most records, active means well fitted curve in the direction sought with a large enough effect; inconclusive means small, poorly fitted or top-dose-only effect, or another doubt; inactive means no such curve, though single readings can be large; an effect the other way counts as inactive or inconclusive. Potency means the concentration at half of the fitted maximal effect.
SMILES,SW480 rerep,PINK1 modulator,KB-3-1 cytotox,KB-V1 MDR tox,MCF10A rereplic
O=C1NC(=Nc2ccc(F)cc2)SC1Cc1ccc(F)cc1 (centres undefined),-7%,5%,i,?,-1%
CCOc1ccc(CCNC(=O)c2cccc(S(=O)(=O)N3CCOCC3)c2)cc1OCC,-5%,1%,i,i,2%
Cc1ccc(-n2c(SCC(N)=O)nc3c(c2=O)C2(CCCC2)Cc2ccccc2-3)cc1,0%,1%,?,10µM*,?
C=C[C@H](CC(C)C)N(Cc1ccccc1)S(=O)(=O)N(Cc1ccccc1)[C@@H](C=C)CC(C)C,-3%[9.22 µM],2%,i,i,9.2µM*
COc1ccc(NC(=O)Cn2nnc(C(=O)NCc3ccccc3)c2N)c(OC)c1,?,2%,?,i,16µM*
O=C(CSc1nnc(-c2ccc(O)cc2)n1Cc1ccco1)c1cccs1,-4%,-3%[38.3 µM],i,i,1%
CC(C)c1ccc(CN2CCC2(C)C(=O)Nc2ccc3c(c2)OCO3)cc1 (centres undefined),.,?,16µM*,?,.
CCCCCCCCCn1c2c(c(=N)c3c1CCC3)CCC2,19%,-1%,1µM*,i,?
CCc1cc2c3c(c1)C1(C(=O)N3C(C)(C)C=C2C)C(C#N)=C(N)Oc2[nH]c(=O)[nH]c(=O)c21 (centres undefined),4.1µM*,7%,?,?,?
CCOC(=O)N1CCC2(CC1)C(C#N)=C(N)Oc1c2sc2nc(C)cc(C)c12,?,-3%[38.3 µM],i,i,7.3µM*
O=C(Nc1cccn(Cc2cccc(F)c2)c1=O)NC1CCCCC1,17%,1%,i,i,-1%
Cc1cc(Br)ccc1NC(=O)CN(C)C(=O)CN1C(=O)NC(C)(C2CC2)C1=O (centres undefined),3%,-1%,i,?,-2%
CN(C)S(=O)(=O)c1cccc(N=C2NN=C(c3ccccc3)CS2)c1,13µM*,32µM*,?,?,11%
O=S(=O)(CCS(=O)(=O)c1ccccc1)c1ccccc1,16µM*,-2%,i,i,?
O=S(=O)(N(Cc1ccccc1)[C@H](CO)Cc1ccccc1)N(Cc1ccccc1)[C@H](CO)Cc1ccccc1,-1%,3%,i,i,23µM*
Cc1nc(SCC(=O)NCCN2C(=O)CSC2=O)nc(C)c1C,-17%,-1%,.,.,-3%
COc1cccc(C(=O)CSc2nnc(COc3cccc4cccnc34)o2)c1,5.2µM*,-4%[38.3 µM],i,i,6.5µM*
CCN(c1ccccc1)S(=O)(=O)c1ccc(C(=O)Nc2nnc(CSC)o2)cc1,?,-1%,?,?,?
O=C(CCn1cnc2ccccc21)N/N=C/c1ccc(O)cc1,-3%,0%,i,i,-2%
Cn1nnnc1Sc1ncnc2scc(-c3cccc(F)c3)c12,4%,-1%,i,i,?
CC(C)CC1NC(=O)N(CC(=O)Nc2ccc(OCc3ccccc3)cc2)C1=O (centres undefined),?,-1%,i,i,27%
O=C(c1ccccc1)n1nc(-c2ccccc2)nc1NCc1ccc(F)cc1,.,5%,i,i,.
C=CCn1c(N)c(C(=O)NCC2CCCO2)c2nc3ccccc3nc21 (centres undefined),9.2µM*,.,i,?,-7%
COCCCN1C(=O)C(CC(=O)NCc2cccs2)CC(C(=O)N(C)C)=C1C (centres undefined),.,1%,i,i,.
Cc1cc(C)nc(NN2C(=O)/C(=C/c3ccccc3)SC2=S)n1,-5%,10µM*,i,i,?
SMILES,SW480 rerep,PINK1 modulator,KB-3-1 cytotox,KB-V1 MDR tox,MCF10A rereplic
COc1ccc(CC2(CO)CCN(S(=O)(=O)c3c(C)nn(C)c3Cl)CC2)cc1,-32%,1%,i,i,3%
COc1ccc(CNC(=O)Cc2c(C)c3c(cc(C)c4c(C)c(C)oc43)oc2=O)cc1OC,.,1%,.,.,.
COC(=O)c1[nH]c2c(c1C)C(=O)CC(c1cccc(OC)c1)C2 (centres undefined),0.73µM*,14%,?,?,?
COc1ccc(CN([C@H](CO)CC(C)C)S(=O)(=O)N(Cc2ccccc2)[C@H](CO)CC(C)C)cc1,-17%,0%,?,16µM*!,267%
Nc1sc(-c2ccccc2)cc1-c1n[nH]c(=S)n1C1CCCCC1,3.3µM*,4%,?,i,3.3µM*
O=C1CC(O)(c2ccccc2)C(c2ccccc2)=C1c1ccccc1 (centres undefined),-2%[9.22 µM],2%,?,18µM*,17%
N#CC1=C(N)OC2=C(CCc3ccccc32)C1c1ccccc1 (centres undefined),0.73µM*,-2%,0.58µM*,1.5µM*,?
CCOc1ccc(S(=O)(=O)N2CCN(c3ccccc3)CC2)cc1C(N)=O,.,-2%,i,i,.
CCN(CC)CCNC(=O)c1ccc2c(=O)n3nc(Nc4ccccc4)sc3nc2c1,.,0%,.,.,.
COC(=O)CC(NC1CCN(c2nc(C)c3cc4c(cc3n2)CCC4)CC1)C(=O)OC (centres undefined),.,0%,.,.,.
CCCNC(=O)C1(C)CCN(C(=O)c2ccccc2OC)C1 (centres undefined),.,2%,i,i,.
O=C(NCc1ccco1)c1ccc2ccccc2n1,-4%,0%,i,i,0%
CC(C)C[C@H](NC(=O)c1nc[nH]c1C(=O)N1CCN(C(=O)OC(C)(C)C)CC1)C(=O)OC(C)(C)C,16µM*,2%,5.8µM*,i,?
CSc1ccccc1NC(=O)CSCc1nc2sc(C)c(C)c2c(=O)[nH]1,-26%,-2%,i,i,2.3µM*
COCCCNc1nc(SCc2ccccc2)nc2sc3c(c12)CCC3,?,2%,i,i,-183%[0.0737 µM]
O=C(O)c1ccc(/C=C(\c2nc3ccccc3[nH]2)c2nc3ccccc3s2)cc1,12µM*,-3%,?,i,?
COc1cc(-c2cc(OC)c(O)c(OC)c2)cc(OC)c1O,23µM*,14%,?,?,?
CCOC(=O)c1c(NC(=S)NCCc2ccccc2)sc2c1CC(C(C)C)OC2 (centres undefined),-41%,18%,i,21µM*,13%
Cc1cccc2nc(CNC(=O)CN3Cc4ccccc4OC(c4ccccc4F)C3)cn12 (centres undefined),.,-1%,.,.,.
CCOC(=S)SCc1cn2ccccc2n1,-5%,0%,i,i,2%
COc1ccc(-c2cc(=O)c3cc(O)ccc3o2)cc1,-7%,0%,i,?,-2%
COc1ccc(-c2coc3cc4oc(=O)cc(C)c4cc23)cc1F,?,3%[38.3 µM],i,?,5.2µM*
CCn1cc(C(=O)NCCc2ccc(Cl)cc2)c(=O)c2cc(S(=O)(=O)N3CCC(C)CC3)ccc21,.,2%,i,i,.
O=C(CSc1nnc(Cn2nnc3ccccc32)o1)Nc1cccc(Cl)c1,-3%,-4%,i,i,8%
